The list shows a part of the results. A number with no mark means an inactive call. Active and inactive are the calls of the source. No stated cut-off is given here; in the data, active means activation above about 18%; inactive means the rest.
Test: activation of mu-delta opioid heterodimer signal – cell-based, luminescence, counter-screen for HTR5A agonist project (AID 504913)
Settings: U2OS counter-screen cells, complementation luminescence, 3 h; at 9.3 µM; hits give high values
In the case of `CCC(C)NC(=O)CCCc1ccccc1` (stereo not given), the activation is reported as 1.02%.
For `COc1cccc(OCC(=O)Nc2ccccc2C(N)=O)c1`, the activation was 0.46%.
With `CC(C)OC(=O)c1c(NC(=O)c2ccco2)sc2c1CCCC2` the activation was 4.46%.
For `C/C(=N\NC(=O)CNc1cccc2ccccc12)c1ccc(Br)s1`, the activation was -1.65%.
With `O=C(CC(O)(C(F)(F)F)C(F)(F)F)Nc1ccc(Cl)c(Cl)c1` the activation was -1.36%.
In the case of `CN(c1ccccc1)S(=O)(=O)c1cc(C(=O)N2CCN(c3ncccn3)CC2)ccc1Cl`, the activation is reported as -0.79%.
With `CCOC(=O)c1cnc2sccn2c1=O` the activation was 1.07%.
Work on `CCCN(CCc1ccccc1)C1CCc2c(O)cccc2C1` (stereo not given) yielded an activation of 11.3%.
In the case of `CC(NC(=O)c1cc(-c2ccccc2)on1)c1ccccc1` (stereo not given), the activation is reported as 40.1% (active).
With `COc1ccc(C(=O)O/N=C(\N)Cc2ccc(Cl)cc2Cl)cc1OC` the activation was 9.9%.
In the case of `CCN(CC(=O)Nc1cccc(S(=O)(=O)N2CCCCC2)c1)Cc1ccccc1`, the activation is reported as 4.65%.
`CCOc1ccc(NC(=O)Nc2cc(C)on2)cc1` showed an activation of 0.12%.
With `COc1ccc2[nH]cc(CCN3C(=O)c4ccc(C(=O)O)cc4C3=O)c2c1` the activation was 1.66%.
`CC(C)CC(=O)N/C(N)=N/c1nc2ccccc2s1` showed an activation of 5.76%.
`Cc1ccc(C(=O)N/C(=C/c2ccco2)C(=O)NCCc2c[nH]c3ccccc23)cc1C` showed an activation of 0.35%.
`CC1(C)C2CCC1(CS(=O)(=O)NCCc1c[nH]c3ccccc13)C(=O)C2` (stereo not given) gave an activation of 0.82%.
`COc1cccc(/C=N/NC(=O)c2[nH]nc3c2CCc2ccccc2-3)c1O` showed an activation of -4.02%.
`Cc1ccccc1CN1CCN(CC(=O)NCc2ccccn2)C1=O` gave an activation of 0.64%.
`c1ccc(-n2nc3ccccc3n2)cc1` gave an activation of 2.66%.
`COc1ccc(-c2ocnc2C(=O)Nc2ccc3c(c2)CCC3)cc1` gave an activation of -2.69%.
With `CC(=O)COc1ccc2c(-c3ccccc3)cc(=O)oc2c1` the activation was 63.2% (active).
In the case of `Cc1cccc2sc(N(CCCN(C)C)C(=O)CCS(=O)(=O)c3ccccc3)nc12`, the activation is reported as 0.46%.
Compound `O=C(CNCc1ccco1)Nc1cc(S(=O)(=O)N2CCOCC2)ccc1N1CCCC1` has an activation of 3.16%.
For `COc1ccccc1S(=O)(=O)NCc1ccc(C(=O)N(C)Cc2ccc(F)cc2)cc1`, the activation was 3.43%.
In the case of `CN1c2ccc(C=O)c3c(C=O)ccc(c23)N(C)C1(C)C`, the activation is reported as 107% (active).
